{"source": "PubChem BioAssay (NCATS)", "note": "Results filed as inconclusive are left out. Activity calls are given as the source filed them. Calls follow the shape of the dose curve; as a rule, active = well fitted inhibition curve with a large enough effect; inconclusive = small, poorly fitted or top-dose-only effect; inactive = flat fitted curve, though single readings scatter. % is scaled to controls: 0 for no effect and ±100 for the full control effect; potency is read from the fitted curve at half-maximal effect."}
{"system": "astro", "assay": "Drug repurposing screens with cells derived from glioblastoma tumor samples (AID 1345199); also: nearly all actives have a fitted effect of over 40% in size", "conditions": "viability, ATP luminescence, 48 h; series mostly up to 45.9 µM; activity, negative = cell killing: at the top concentration", "method_in_brief": "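Four patient lines of CD133+ GBM neurospheres were screened at several concentrations; hits were retested in those lines plus three slower-growing GBM lines, using 48-hour treatment and ATP-based viability.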"}
{"smiles": "CC(COc1ccccc1)NC(C)C(O)c1ccc(O)cc1", "note": "(stereo unspecified)", "activity, negative = cell killing": "-19.5% [at 21.2 µM] (inactive)"}
{"smiles": "O=C(O)c1ccccc1O", "Potency": "inactive"}
{"smiles": "CN1[C@@H]2CC[C@H]1CC(OC(=O)C(O)c1ccccc1)C2", "note": "(stereo partly specified)", "Potency": "inactive"}
{"smiles": "OC[C@H]1O[C@@H](O[C@@H]2[C@@H](CO)O[C@](O)(CO)[C@H]2O)[C@H](O)[C@@H](O)[C@H]1O", "activity, negative = cell killing": "-15.3% (inactive)"}
{"smiles": "CC(=O)c1ccc2c(c1)N(CCCN(C)C)c1ccccc1S2", "activity, negative = cell killing": "-13.2% [at 21.2 µM] (inactive)"}
{"smiles": "CSc1ccc2c(c1)N(CCC1CCCCN1C)c1ccccc1S2", "note": "(stereo unspecified)", "Potency": "20 µM (active)"}
{"smiles": "O=c1cc(CO)occ1O", "Potency": "inactive"}
{"smiles": "O=C(O)CC(O)C(=O)O", "note": "(stereo unspecified)", "activity, negative = cell killing": "-12.3% (inactive)"}
{"smiles": "CCCCOc1cc(C(=O)OCCN(CC)CC)ccc1N", "activity, negative = cell killing": "-20.7% [at 21.2 µM] (inactive)"}
{"smiles": "O=C1O[C@H](CO)[C@@H](O)[C@H](O)[C@H]1O", "activity, negative = cell killing": "4.08% (inactive)"}
{"smiles": "CN(C)CCCN1c2ccccc2Sc2ccc(Cl)cc21", "Potency": "12.6 µM (active)"}
{"smiles": "CCN(CC)CCSC(=O)C(c1ccccc1)c1ccccc1", "activity, negative = cell killing": "-26.1% (inactive)"}
{"smiles": "O=C(O)[C@H](O)c1ccccc1", "activity, negative = cell killing": "-16.4% (inactive)"}
{"smiles": "O=C(O)[C@@H]1CSCN1", "activity, negative = cell killing": "-6.04% (inactive)"}
{"smiles": "N[C@@H](CSSC[C@H](N)C(=O)O)C(=O)O", "activity, negative = cell killing": "-2.35% (inactive)"}
{"smiles": "OCC(O)CN1CCN(c2ccccc2)CC1", "note": "(stereo unspecified)", "activity, negative = cell killing": "4.46% (inactive)"}
{"smiles": "OCc1cc(C(O)CNCCCCCCOCCCCc2ccccc2)ccc1O", "note": "(stereo unspecified)", "Potency": "11.2 µM (active)"}
{"smiles": "CCOc1nc2cccc(C(=O)O)c2n1Cc1ccc(-c2ccccc2-c2nn[nH]n2)cc1", "Potency": "20 µM (active)"}
{"smiles": "Cn1c(=O)c2c(ncn2CC2OCCO2)n(C)c1=O", "activity, negative = cell killing": "-6.95% (inactive)"}
{"smiles": "O=C(CCCN1CCN(c2ccccn2)CC1)c1ccc(F)cc1", "activity, negative = cell killing": "-14.4% (inactive)"}
{"smiles": "C[C@@H]1CC[C@@]2(OC1)O[C@H]1C[C@H]3[C@@H]4CC[C@H]5C[C@@H](O)CC[C@]5(C)[C@H]4CC(=O)[C@]3(C)[C@H]1[C@@H]2C", "activity, negative = cell killing": "-10.2% [at 21.2 µM] (inactive)"}
{"smiles": "O=c1cc[nH]c(=O)[nH]1", "activity, negative = cell killing": "-13.1% (inactive)"}
{"smiles": "CN(C)CC[C@@H](c1ccc(Cl)cc1)c1ccccn1", "activity, negative = cell killing": "-4.51% (inactive)"}
{"smiles": "CC(C)(C)NCC(O)COc1ccc(NC(=O)NC2CCCCC2)cc1", "note": "(stereo unspecified)", "activity, negative = cell killing": "-25.4% (inactive)"}
{"smiles": "CC(C)(O)c1ccccc1CC[C@@H](SCC1(CC(=O)O)CC1)c1cccc(/C=C/c2ccc3ccc(Cl)cc3n2)c1", "Potency": "20 µM (active)"}
{"smiles": "O=c1[nH]cnc2c1ncn2[C@@H]1O[C@H](CO)[C@@H](O)[C@H]1O", "activity, negative = cell killing": "-9.52% (inactive)"}
{"smiles": "c1ccc2c(CC3=NCCN3)cccc2c1", "Potency": "inactive"}
{"smiles": "Nc1nc2c(ncn2CCC(CO)CO)c(=O)[nH]1", "activity, negative = cell killing": "-5.26% (inactive)"}
{"smiles": "CCN(CC)C(C)CN1c2ccccc2Sc2ccccc21", "note": "(stereo unspecified)", "activity, negative = cell killing": "-25% [at 21.2 µM] (inactive)"}
{"smiles": "CN(C)CCN(Cc1ccccc1)c1ccccn1", "activity, negative = cell killing": "-9.92% (inactive)"}
{"smiles": "CCC(=O)Nc1ccc(O)cc1", "activity, negative = cell killing": "5.04% (inactive)"}
{"smiles": "NC(CSCC(=O)O)C(=O)O", "note": "(stereo unspecified)", "activity, negative = cell killing": "-14.5% (inactive)"}
{"smiles": "COc1cc2[nH]c(=O)[nH]c(=O)c2cc1OC", "activity, negative = cell killing": "-18.4% [at 21.2 µM] (inactive)"}
{"smiles": "CC1=C(CC(=O)O)c2cc(F)ccc2/C1=C\\c1ccc(S(C)(=O)=O)cc1", "activity, negative = cell killing": "-19.6% (inactive)"}
{"smiles": "CC(C)(C)C(=O)C(Oc1ccc(Cl)cc1)n1ccnc1", "note": "(stereo unspecified)", "activity, negative = cell killing": "-14.7% (inactive)"}
{"smiles": "CCCCc1ncc(/C=C(\\Cc2cccs2)C(=O)O)n1Cc1ccc(C(=O)O)cc1", "activity, negative = cell killing": "-11.4% (inactive)"}
